From PubChem BioAssay AID1159580 (chemical genetic matrix, 2015)
Values joined by “and” are separate entries in the source; they are usually repeats but may differ in a detail not shown here. Equal entries are not always repeated. In all, about 5,500 compounds went through this assay and about 2,000 (36%) were called active. Not shown: some 18% with an inconclusive outcome. No stated cut-off is given here; in the data, active means normalized growth mostly below about 0.91 (no sharp cut-off); inconclusive means no clear call, values can overlap the other calls; inactive means mostly above about 0.92. Some of the results follow.

Test: chemical genetic growth profiling, strain panel (AID 1159580);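 further: tested at 20 µM; growth read once vehicle control cultures reached saturation at 30 °C; 1 = growth at the plate median or of vehicle wells; lower values mean less growth of the strain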
Conditions: S. cerevisiae deletion strains, growth OD

Measured: normalized growth

NC(=O)c1cccc(N)c1
inactive: locus YAL013W, strain DEP1, hits give low values 1 and 1.01 | locus YAL021C, strain ccr4, hits give low values 0.979 | locus YAL026C, strain drs2, hits give low values 0.97 | locus YAL030W, strain snc1, hits give low values 0.992 | locus YAL040C, strain CLN3, hits give low values 1 | locus YBL061C, strain skt5, hits give low values 0.977 | locus YBR009C, strain hhf1, hits give low values 0.998 | locus YBR021W, strain FUR4, hits give low values 0.968 | locus YBR023C, strain chs3, hits give low values 0.981 | locus YBR171W, strain sec66, hits give low values 0.962 | locus YBR229C, strain ROT2, hits give low values 1 | locus YBR231C, strain swc5, hits give low values 0.967 | locus YBR279W, strain paf1, hits give low values 0.99 | locus YCL011C, strain gbp2, hits give low values 0.957 | locus YCL016C, strain dcc1, hits give low values 0.988 | locus YCL029C, strain bik1, hits give low values 1 | locus YCL061C, strain MRC1 (second series), hits give low values 1 | locus YCL069W, strain vba3, hits give low values 0.962 | locus YCR088W, strain abp1, hits give low values 0.972 | locus YDL005C, strain med2, hits give low values 0.969 | locus YDL035C, strain GPR1, hits give low values 1 | locus YDL040C, strain nat1, hits give low values 0.988 | locus YDL074C, strain BRE1, hits give low values 1.01 | locus YDL101C, strain DUN1, hits give low values 1.01 | locus YDL134C, strain PPH21, hits give low values 0.999 | locus YDL185W, strain tfp1, hits give low values 1.01 | locus YDL192W, strain arf1, hits give low values 0.999 | locus YDR001C, strain nth1, hits give low values 0.979 | locus YDR069C, strain doa4, hits give low values 0.966 | locus YDR101C, strain arx1, hits give low values 0.987 | locus YDR137W, strain rgp1, hits give low values 0.976 | locus YDR150W, strain NUM1, hits give low values 1.01 | locus YDR159W, strain sac3, hits give low values 0.965 | locus YDR162C, strain NBP2, hits give low values 1 | locus YDR195W, strain ref2 0.958 | locus YDR297W, strain sur2, hits give low values 0.98 | locus YDR318W, strain mcm21, hits give low values 0.985 | locus YDR334W, strain swr1, hits give low values 0.96 | locus YDR335W, strain msn5, hits give low values 0.97 | locus YDR363W, strain ESC2, hits give low values 1 | locus YDR388W, hits give low values 0.993 | locus YDR392W, strain spt3, hits give low values 0.965 | locus YDR502C, strain sam2, hits give low values 1.01 | locus YEL003W, strain gim4, hits give low values 0.979 | locus YEL037C, strain rad23, hits give low values 0.969 | locus YEL061C, strain CIN8 (second series), hits give low values 0.954 | locus YEL061C, strain CIN8, hits give low values 1.01 | locus YER002W, strain NOP16, hits give low values 1.02 | locus YER015W, strain faa2, hits give low values 0.983 | locus YER016W, strain bim1, hits give low values 0.977 | locus YER110C, hits give low values 0.996 | locus YER111C, strain swi4, hits give low values 0.966 | locus YER155C, strain BEM2 (second series), hits give low values 0.965 | locus YER155C, strain BEM2, hits give low values 0.99 | locus YER167W, strain BCK2, hits give low values 1 | locus YFR010W, strain ubp6, hits give low values 0.968 | locus YGL078C, strain dbp3, hits give low values 1 | locus YGL086W, strain mad1, hits give low values 0.988 | locus YGL167C, strain pmr1, hits give low values 0.981 | locus YGL173C, strain kem1, hits give low values 0.984 | locus YGL227W, strain vid30, hits give low values 0.966 | locus YGL240W, strain doc1, hits give low values 0.969 | locus YGL248W, strain PDE1, hits give low values 1 | locus YGL253W, strain hxk2, hits give low values 0.963 | locus YGR078C, strain PAC10, hits give low values 1 and 1.05 | locus YGR135W, strain pre9, hits give low values 0.986 | locus YGR229C, strain SMI1, hits give low values 1.01 | locus YGR252W, strain gcn5, hits give low values 0.978 | locus YHR013C, strain ard1, hits give low values 0.972 | locus YHR027C, strain rpn1, hits give low values 0.974 | locus YHR030C, strain SLT2, hits give low values 1.01 | locus YHR079C, strain IRE1 (second series), hits give low values 0.994 | locus YHR094C, strain hxt1, hits give low values 0.998 | locus YHR129C, strain ARP1, hits give low values 1 | locus YHR142W, strain chs7, hits give low values 0.968 | locus YHR200W, strain rpn10, hits give low values 0.993 | locus YIL066C, strain RNR3, hits give low values 1 | locus YIL073C, strain SPO22, hits give low values 1.02 | locus YIL125W, strain kgd1, hits give low values 0.996 | locus YIR030C, strain dcg1, hits give low values 0.996 | locus YJL092W, strain hpr5, hits give low values 0.954 | locus YJL095W, strain BCK1 (second series), hits give low values 0.979 | locus YJL095W, strain BCK1, hits give low values 1 | locus YJL115W, strain asf1, hits give low values 0.966 | locus YJL129C, strain trk1, hits give low values 0.965 | locus YJL134W, strain LCB3, hits give low values 1 | locus YJL154C, strain vps35, hits give low values 0.979 | locus YJL164C, strain tpk1, hits give low values 1 | locus YJL166W, strain qcr8, hits give low values 1.01 | locus YJL168C, strain set2, hits give low values 0.99 | locus YJL187C, strain SWE1 (second series), hits give low values 1.01 | locus YJL187C, strain SWE1, hits give low values 0.968
